Reference: PubChem BioAssay (EPA / NIEHS)
Inconclusive results are not listed. Active and inactive are the calls of the source. Rule for the calls, unless noted: active = hit-call score of the fitted dose curve at least 0.9, where 1 is the maximum; inconclusive = response in the unintended direction; inactive = score below 0.9.

Columns and labels:
[1] = ATG_TAL_CIS: Attagene CIS-FACTORIAL HepG2 Assay for human TAL Basal Promoter (AID 2282966; active = hit-call score of the fitted dose curve at least 0.9, where 1 is the maximum; inactive = score below 0.9;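 note: background control endpoint measuring basal TAL promoter reporter mRNA not a specific factor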); settings: HepG2 Attagene cis-factorial TAL promoter reporter; actives raise or lower the signal
Outline: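 RT-PCR plus capillary electrophoresis quantifies reporter mRNA induction in transiently transfected HepG2 cells after 24 h chemical treatment. DMSO serves as negative control and baseline for bidirectional fitting.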

[2] = ATG_TGFb_CIS: Attagene CIS-FACTORIAL HepG2 Assay for human Transforming Growth Factor (TGF) (AID 2282967; active = hit-call score of the fitted dose curve at least 0.9, where 1 is the maximum; inactive = score below 0.9); settings: HepG2 Attagene CIS TGFb reporter, mRNA transcription; actives raise or lower the signal
Outline: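 HepG2 cells transiently transfected with cis-promoter-driven multiple reporter units measure endogenous TF activity; reporter mRNA quantified at 24 h by RT-PCR, FAM labeling, HpaI digestion and capillary electrophoresis. Bidirectional fit vs DMSO.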

[3] = ATG_VDRE_CIS: Attagene CIS-FACTORIAL HepG2 Assay for human Vitamin D Receptor Element (VDRE) (AID 2282968; active = hit-call score of the fitted dose curve at least 0.9, where 1 is the maximum; inactive = score below 0.9); settings: HepG2 VDRE cis-reporter transcription, actives raise or lower the signal
Outline: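 Reporter mRNA induction, quantified by capillary electrophoresis of fluorescently labelled RT-PCR products, was read 24 h after dosing HepG2 cells carrying transiently transfected cis-regulated reporter units; gain or loss relative to DMSO.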

[4] = molecular target: Estrogen receptor (Homo sapiens) (UniProt P03372); assay: ATG_ERa_TRANS: Attagene TRANS-FACTORIAL HepG2 Assay for human Estrogen Receptor alpha (ERa) (AID 2282970); settings: HepG2 Attagene TRANS ERa GAL4 reporter, mRNA
Outline: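 Cells: HepG2, transiently transfected. Construct: GAL4-UAS reporter units regulated by exogenous NR-Gal4 chimeras. Time: 24 h. Detection: reporter mRNA by RT-PCR, capillary electrophoresis, fluorescence. Baseline: DMSO, upward fitting.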

[5] = molecular target: Steroid hormone receptor ERR1 (Homo sapiens) (UniProt P11474); assay: ATG_ERRa_TRANS: Attagene TRANS-FACTORIAL HepG2 Assay for human Estrogen-Related Receptor alpha (ERRa) (AID 2282971); settings: HepG2 Attagene TRANS reporter, ERRa transactivation
Outline: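 Reporter transcripts from ERRa-Gal4 chimera activity measured in transiently transfected human HepG2 cells 24 hours after dosing, using RT-PCR with 6-FAM primer extension, HpaI digestion and capillary electrophoresis; DMSO is baseline.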

[6] = molecular target: X-box-binding protein 1 (Homo sapiens) (UniProt P17861); assay: ATG_Xbp1_CIS: Attagene CIS-FACTORIAL HepG2 Assay for human X-box Binding Protein 1 (XBP1) (AID 2282972; active = hit-call score of the fitted dose curve at least 0.9, where 1 is the maximum; inactive = score below 0.9); settings: HepG2 XBP1 cis-element reporter, Attagene multiplex; actives raise or lower the signal
Outline: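 HepG2 cells transiently transfected with cis-regulated multiple reporter transcription units; endogenous transcription factor activity measured 24 hours after chemical dosing. Reporter mRNA quantified by RT-PCR, 6-FAM primer extension, HpaI digestion and capillary electrophoresis; bidirectional fitting versus DMSO.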

[7] = ATG_M_19_TRANS: Attagene TRANS-FACTORIAL HepG2 Assay for M19 Transcription Factor (Internal Marker) (AID 2282974); settings: HepG2 Attagene TRANS-FACTORIAL M19 internal marker reporter
Outline: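 HepG2 transiently transfected with GAL4-UAS multiplex reporter constructs, exposed 24 h; reporter RNA quantified by RT-PCR, 6-FAM labeling, HpaI digestion and capillary electrophoresis; internal background marker fitted upward versus DMSO.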

[8] = molecular target: Estrogen-related receptor gamma (Homo sapiens) (UniProt P62508); assay: ATG_ERRg_TRANS: Attagene TRANS-FACTORIAL HepG2 Assay for human Estrogen-Related Receptor gamma (ERRg) (AID 2282977); settings: HepG2 Attagene TRANS reporter, ERRg transactivation;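 note: hits increase reporter signal over DMSO so potencies reflect activators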
Outline: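 HepG2 cells transiently transfected with multiplexed GAL4-UAS reporter units driven by chimeric NR-Gal4 proteins; 24 h exposure. Reporter mRNA quantified by RT-PCR, fluorescent labelling, HpaI digestion and capillary electrophoresis; gain of signal vs DMSO.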

[9] = molecular target: Glucocorticoid receptor (Homo sapiens) (UniProt P04150); assay: ATG_GR_TRANS: Attagene TRANS-FACTORIAL HepG2 Assay for human Glucocorticoid Receptor (GR) (AID 2282978); settings: HepG2 Attagene TRANS GR reporter, mRNA transcription;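 note: activators score as hits since higher reporter transcript over DMSO is fitted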
Outline: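 HepG2 cells transiently transfected with GAL4-UAS reporter units and exogenous GR-Gal4 chimera, dosed 24 h. Reporter mRNA by RT-PCR, FAM labeling, HpaI digest and capillary electrophoresis; gain-of-signal fit versus DMSO.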

[10] = molecular target: Oxysterols receptor LXR-alpha (Homo sapiens) (UniProt Q13133); assay: ATG_LXRa_TRANS: Attagene TRANS-FACTORIAL HepG2 Assay for human Liver X Receptor alpha (LXRa) (AID 2282980); settings: HepG2 Attagene TRANS reporter, LXRa transactivation
Outline: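 Chemical-induced reporter mRNA measured by RT-PCR with fluorescent labelling and capillary electrophoresis after 24 h dosing of transiently transfected HepG2 cells expressing exogenous NR-Gal4 chimeras; increases scored against DMSO baseline.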

[11] = molecular target: Hepatocyte nuclear factor 4-alpha (Homo sapiens) (UniProt P41235); assay: ATG_HNF4a_TRANS: Attagene TRANS-FACTORIAL HepG2 Assay for human Hepatocyte Nuclear Factor 4 alpha (HNF4a) (AID 2282982); settings: HepG2 HNF4a transactivation reporter, mRNA readout
Outline: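 Readout is fluorescent reporter-transcript fragments resolved by capillary electrophoresis after RT-PCR from HepG2 cells dosed for 24 h. Cells carried transfected GAL4-UAS reporter constructs measuring exogenous NR-GAL4 chimera activity; DMSO served as baseline.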

[12] = molecular target: Transcriptional activator Myb (Homo sapiens) (UniProt P10242); assay: ATG_Myb_CIS: Attagene CIS-FACTORIAL HepG2 Assay for human Myeloblastosis (Myb) Proto-Oncogene Transcription Factor (AID 2282986; active = hit-call score of the fitted dose curve at least 0.9, where 1 is the maximum; inactive = score below 0.9); settings: HepG2 Attagene CIS-FACTORIAL Myb reporter transcription; actives raise or lower the signal
Outline: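 Transiently transfected HepG2 cells carrying a multiplexed cis-promoter reporter set report endogenous Myb activity after 24 h compound exposure. Reporter mRNA is read by RT-PCR with capillary electrophoresis of fluorescent products, fitted bidirectionally against DMSO.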

[13] = molecular target: Nuclear respiratory factor 1 (Homo sapiens) (UniProt Q16656); assay: ATG_NRF1_CIS: Attagene CIS-FACTORIAL HepG2 Assay for human Nuclear Respiratory Factor 1 (NRF1) Orphan Gene (AID 2282987; active = hit-call score of the fitted dose curve at least 0.9, where 1 is the maximum; inactive = score below 0.9); settings: HepG2 NRF1 cis-element reporter, Attagene multiplex; actives raise or lower the signal
Outline: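 HepG2 cells transiently transfected with multiple cis-regulated reporter units, exposed 24 h. Reporter mRNAs measured by RT-PCR, fluorescent labelling, HpaI digestion and capillary electrophoresis; bidirectional fitting against DMSO.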

[14] = ATG_GAL4_TRANS: Attagene TRANS-FACTORIAL HepG2 Assay for GAL4 (Internal Marker) (AID 2282976); settings: HepG2 Attagene TRANS GAL4 internal marker reporter
Outline: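 In transfected human HepG2 liver cells dosed 24 h, GAL4 reporter mRNA serves as a baseline marker. Detection by RT-PCR with fluorescent capillary electrophoresis, activity fitted upward relative to DMSO.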

[15] = molecular target: Oxysterols receptor LXR-beta (Homo sapiens) (UniProt P55055); assay: ATG_LXRb_TRANS: Attagene TRANS-FACTORIAL HepG2 Assay for human Liver X Receptor beta (LXRb) (AID 2282981); settings: HepG2 Attagene TRANS GAL4-LXRb reporter, mRNA
Outline: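 Transient transfection HepG2 (multiplexed RTUs, GAL4-UAS); NR-Gal4 chimera; 24 h exposure; RNA → RT-PCR → 6-FAM primer extension → HpaI → CE; increase vs DMSO.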

[16] = ATG_M_06_TRANS: Attagene TRANS-FACTORIAL HepG2 Assay for M06 Transcription Factor (Internal Marker) (AID 2282983); settings: HepG2 Attagene TRANS M06 internal marker reporter;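 note: reporter transcript level by RT-PCR then capillary electrophoresis fluorescence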
Outline: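 Cells: HepG2, transient multi-reporter transfection. Exposure: 24 h. Detection: RT-PCR, 6-FAM labelling, HpaI digestion (2 h, 37 °C), capillary electrophoresis. Baseline: DMSO.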

[17] = ATG_M_32_TRANS: Attagene TRANS-FACTORIAL HepG2 Assay for M32 Transcription Factor (Internal Marker) (AID 2282984); settings: HepG2 Attagene TRANS M32 internal marker reporter;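 note: transcript level of a background control reporter unit measured by RT-PCR and capillary electrophoresis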
Outline: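 Measures reporter mRNA induction in human HepG2 liver cells after 24 h chemical treatment. Transcripts from transiently transfected GAL4-UAS reporter units are amplified, fluorescently labelled and sized by capillary electrophoresis; gain of signal relative to DMSO.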

[18] = molecular target: Nuclear receptor subfamily 4 group A member 2 (Homo sapiens) (UniProt P43354); assay: ATG_NURR1_TRANS: Attagene TRANS-FACTORIAL HepG2 Assay for human Nuclear Receptor Related Protein 1 (NURR1) (AID 2282985); settings: HepG2 Attagene TRANS reporter, mRNA readout
Outline: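 Transient transfection of HepG2, human liver cells, with multiple GAL4-UAS reporter transcription units. Cells dosed 24 h, RNA isolated, reverse-transcribed, PCR-amplified, FAM-labelled, HpaI-digested, sized by capillary electrophoresis. DMSO served as negative control.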

[19] = molecular target: Nuclear receptor subfamily 1 group I member 3 (Homo sapiens) (UniProt Q14994); assay: ATG_CAR_TRANS: Attagene TRANS-FACTORIAL HepG2 Assay for human Constitutive Androstane Receptor (CAR) (AID 2282969); settings: HepG2 Attagene TRANS-FACTORIAL CAR reporter;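 note: activators raise reporter mRNA above DMSO so AC50 marks induction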
Outline: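 Readout is reporter mRNA induction, quantified by fluorescent primer extension and capillary electrophoresis after RT-PCR. Cells were HepG2 transiently carrying chimeric NR-Gal4 constructs with GAL4-UAS reporters, treated for 24 h; activity scored upward from DMSO.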

[20] = molecular target: Bile acid receptor (Homo sapiens) (UniProt Q96RI1); assay: ATG_FXR_TRANS: Attagene TRANS-FACTORIAL HepG2 Assay for Farnesoid X Receptor (FXR) (AID 2282979); settings: HepG2 Attagene TRANS FXR-GAL4 reporter transcription;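 note: hits raise reporter mRNA above DMSO so AC50 marks FXR activation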
Outline: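 Reporter transcripts from transfected HepG2 cells were measured 24 h after dosing, using RT-PCR with capillary electrophoresis of 6-FAM-labelled fragments. The read-out reflects activity of exogenous FXR-Gal4 chimera on GAL4-UAS units, with induction relative to DMSO.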

Measured: AC50

Sequence of Oxysterols receptor LXR-beta (Homo sapiens) (P55055 whole entry, looked up, the tested form may be a part): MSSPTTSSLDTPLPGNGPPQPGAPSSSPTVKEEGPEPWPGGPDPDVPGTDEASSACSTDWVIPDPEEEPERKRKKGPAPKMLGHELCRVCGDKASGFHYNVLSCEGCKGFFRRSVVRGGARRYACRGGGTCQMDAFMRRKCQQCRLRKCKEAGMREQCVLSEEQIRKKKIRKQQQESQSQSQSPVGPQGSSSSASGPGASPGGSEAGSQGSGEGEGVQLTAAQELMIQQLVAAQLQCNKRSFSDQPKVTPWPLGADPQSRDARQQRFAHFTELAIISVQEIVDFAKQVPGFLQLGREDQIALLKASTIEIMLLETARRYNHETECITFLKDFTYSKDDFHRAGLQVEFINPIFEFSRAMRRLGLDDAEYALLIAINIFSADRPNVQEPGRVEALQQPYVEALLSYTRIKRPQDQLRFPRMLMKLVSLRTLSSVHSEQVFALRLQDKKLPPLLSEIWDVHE
Sequence of Glucocorticoid receptor (Homo sapiens) (P04150 whole entry, looked up, the tested form may be a part): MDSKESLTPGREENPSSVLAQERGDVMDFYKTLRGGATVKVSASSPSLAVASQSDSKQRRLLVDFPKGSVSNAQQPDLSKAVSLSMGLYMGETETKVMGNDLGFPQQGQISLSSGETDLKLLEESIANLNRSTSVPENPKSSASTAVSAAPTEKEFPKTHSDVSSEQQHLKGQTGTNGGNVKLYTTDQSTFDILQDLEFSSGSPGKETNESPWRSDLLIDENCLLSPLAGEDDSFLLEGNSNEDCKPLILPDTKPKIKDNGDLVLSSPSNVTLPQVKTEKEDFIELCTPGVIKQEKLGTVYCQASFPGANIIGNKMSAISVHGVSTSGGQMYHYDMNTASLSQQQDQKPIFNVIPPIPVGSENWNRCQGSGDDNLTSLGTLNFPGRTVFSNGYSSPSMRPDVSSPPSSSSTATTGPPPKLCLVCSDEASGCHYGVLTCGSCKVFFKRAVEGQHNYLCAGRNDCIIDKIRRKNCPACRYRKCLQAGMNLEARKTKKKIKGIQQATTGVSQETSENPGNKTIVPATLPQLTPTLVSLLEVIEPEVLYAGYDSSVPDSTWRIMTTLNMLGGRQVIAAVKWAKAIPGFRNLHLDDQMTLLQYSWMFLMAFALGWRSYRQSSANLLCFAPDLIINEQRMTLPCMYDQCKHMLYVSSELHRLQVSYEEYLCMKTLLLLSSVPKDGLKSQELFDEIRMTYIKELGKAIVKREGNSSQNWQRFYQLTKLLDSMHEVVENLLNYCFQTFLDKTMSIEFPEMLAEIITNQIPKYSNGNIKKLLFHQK
Sequence of Oxysterols receptor LXR-alpha (Homo sapiens) (Q13133 whole entry, looked up, the tested form may be a part): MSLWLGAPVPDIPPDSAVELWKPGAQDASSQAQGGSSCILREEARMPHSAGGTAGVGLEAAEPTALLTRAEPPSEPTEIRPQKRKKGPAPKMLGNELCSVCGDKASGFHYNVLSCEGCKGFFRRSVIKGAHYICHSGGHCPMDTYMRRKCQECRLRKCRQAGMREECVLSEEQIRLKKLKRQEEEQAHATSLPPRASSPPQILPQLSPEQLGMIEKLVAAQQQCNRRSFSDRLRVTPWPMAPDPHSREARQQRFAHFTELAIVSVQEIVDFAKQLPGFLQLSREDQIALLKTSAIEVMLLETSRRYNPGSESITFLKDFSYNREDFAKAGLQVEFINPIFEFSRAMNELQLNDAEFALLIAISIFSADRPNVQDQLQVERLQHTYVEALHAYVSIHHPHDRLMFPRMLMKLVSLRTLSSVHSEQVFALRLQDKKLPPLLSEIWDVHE
Sequence of Nuclear receptor subfamily 4 group A member 2 (Homo sapiens) (P43354 whole entry, looked up, the tested form may be a part): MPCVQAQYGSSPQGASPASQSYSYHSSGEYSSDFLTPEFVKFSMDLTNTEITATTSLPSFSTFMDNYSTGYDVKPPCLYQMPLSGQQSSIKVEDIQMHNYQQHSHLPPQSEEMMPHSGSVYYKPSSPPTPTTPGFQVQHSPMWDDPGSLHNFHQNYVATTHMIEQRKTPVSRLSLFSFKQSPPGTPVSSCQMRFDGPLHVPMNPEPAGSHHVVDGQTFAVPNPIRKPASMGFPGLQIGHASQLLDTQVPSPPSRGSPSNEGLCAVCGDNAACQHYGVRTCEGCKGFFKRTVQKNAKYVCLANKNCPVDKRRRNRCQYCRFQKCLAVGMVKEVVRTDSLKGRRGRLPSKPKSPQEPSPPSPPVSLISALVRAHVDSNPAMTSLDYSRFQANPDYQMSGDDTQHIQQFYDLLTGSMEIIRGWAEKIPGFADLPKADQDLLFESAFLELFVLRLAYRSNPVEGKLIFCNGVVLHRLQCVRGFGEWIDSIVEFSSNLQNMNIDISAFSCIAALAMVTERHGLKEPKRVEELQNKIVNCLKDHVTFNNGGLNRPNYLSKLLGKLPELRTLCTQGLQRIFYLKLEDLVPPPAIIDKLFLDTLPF
Sequence of Nuclear receptor subfamily 1 group I member 3 (Homo sapiens) (Q14994 whole entry, looked up, the tested form may be a part): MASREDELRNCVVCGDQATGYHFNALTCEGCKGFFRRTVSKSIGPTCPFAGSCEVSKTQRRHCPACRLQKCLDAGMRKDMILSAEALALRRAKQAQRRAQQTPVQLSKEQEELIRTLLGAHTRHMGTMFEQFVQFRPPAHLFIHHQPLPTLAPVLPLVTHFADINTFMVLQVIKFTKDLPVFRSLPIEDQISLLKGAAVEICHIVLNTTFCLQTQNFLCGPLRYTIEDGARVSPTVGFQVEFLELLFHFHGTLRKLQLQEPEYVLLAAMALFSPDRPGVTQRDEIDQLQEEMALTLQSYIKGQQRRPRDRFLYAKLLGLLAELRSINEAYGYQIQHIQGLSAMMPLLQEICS
Sequence of Hepatocyte nuclear factor 4-alpha (Homo sapiens) (P41235 whole entry, looked up, the tested form may be a part): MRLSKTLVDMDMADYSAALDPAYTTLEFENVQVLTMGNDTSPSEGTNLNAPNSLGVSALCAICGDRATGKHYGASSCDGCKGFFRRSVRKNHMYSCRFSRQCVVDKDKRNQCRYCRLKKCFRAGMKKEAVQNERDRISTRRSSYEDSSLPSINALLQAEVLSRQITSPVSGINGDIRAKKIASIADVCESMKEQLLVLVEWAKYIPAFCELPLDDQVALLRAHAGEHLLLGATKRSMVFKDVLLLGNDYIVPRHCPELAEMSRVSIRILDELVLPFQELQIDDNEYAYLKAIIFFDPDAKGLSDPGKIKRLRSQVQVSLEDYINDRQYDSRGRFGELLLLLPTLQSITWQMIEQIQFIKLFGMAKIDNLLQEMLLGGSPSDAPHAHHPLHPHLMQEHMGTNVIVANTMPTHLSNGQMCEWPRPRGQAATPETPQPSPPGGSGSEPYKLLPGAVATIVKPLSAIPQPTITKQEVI
Sequence of Transcriptional activator Myb (Homo sapiens) (P10242 whole entry, looked up): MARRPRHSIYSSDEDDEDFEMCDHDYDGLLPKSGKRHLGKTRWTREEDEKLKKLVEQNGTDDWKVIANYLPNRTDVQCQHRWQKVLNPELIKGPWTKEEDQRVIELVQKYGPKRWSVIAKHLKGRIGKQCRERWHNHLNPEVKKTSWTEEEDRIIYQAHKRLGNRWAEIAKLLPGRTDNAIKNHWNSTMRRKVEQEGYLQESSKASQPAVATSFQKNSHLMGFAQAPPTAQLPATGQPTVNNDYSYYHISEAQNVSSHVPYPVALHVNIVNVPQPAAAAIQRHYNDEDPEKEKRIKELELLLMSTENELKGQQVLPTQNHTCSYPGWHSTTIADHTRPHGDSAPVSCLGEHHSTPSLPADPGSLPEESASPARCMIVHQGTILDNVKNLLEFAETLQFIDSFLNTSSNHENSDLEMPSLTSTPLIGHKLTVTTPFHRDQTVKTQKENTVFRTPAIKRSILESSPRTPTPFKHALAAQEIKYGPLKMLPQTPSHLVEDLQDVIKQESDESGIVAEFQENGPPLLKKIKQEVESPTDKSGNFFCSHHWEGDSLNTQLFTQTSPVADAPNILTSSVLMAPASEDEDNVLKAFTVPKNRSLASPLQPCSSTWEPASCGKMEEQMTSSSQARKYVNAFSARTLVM
Sequence of X-box-binding protein 1 (Homo sapiens) (P17861 whole entry, looked up): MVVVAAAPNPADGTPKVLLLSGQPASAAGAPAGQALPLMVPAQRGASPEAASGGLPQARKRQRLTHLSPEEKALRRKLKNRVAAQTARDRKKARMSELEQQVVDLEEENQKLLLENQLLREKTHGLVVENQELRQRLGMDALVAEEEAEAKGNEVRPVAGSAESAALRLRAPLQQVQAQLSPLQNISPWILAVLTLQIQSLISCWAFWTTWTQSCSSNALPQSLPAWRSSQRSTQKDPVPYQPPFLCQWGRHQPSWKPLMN
Sequence of Steroid hormone receptor ERR1 (Homo sapiens) (P11474 whole entry, looked up, the tested form may be a part): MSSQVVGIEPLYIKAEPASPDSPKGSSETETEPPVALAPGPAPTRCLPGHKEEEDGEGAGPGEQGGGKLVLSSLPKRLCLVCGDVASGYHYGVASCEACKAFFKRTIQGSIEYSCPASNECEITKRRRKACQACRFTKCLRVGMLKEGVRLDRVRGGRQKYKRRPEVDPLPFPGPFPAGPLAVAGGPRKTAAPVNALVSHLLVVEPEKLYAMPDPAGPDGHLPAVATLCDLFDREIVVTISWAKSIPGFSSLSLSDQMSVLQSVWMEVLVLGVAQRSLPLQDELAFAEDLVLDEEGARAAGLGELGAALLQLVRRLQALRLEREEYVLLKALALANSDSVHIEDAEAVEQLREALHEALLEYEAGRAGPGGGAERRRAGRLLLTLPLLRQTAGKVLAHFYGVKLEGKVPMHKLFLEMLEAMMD
Sequence of Nuclear respiratory factor 1 (Homo sapiens) (Q16656 whole entry, looked up): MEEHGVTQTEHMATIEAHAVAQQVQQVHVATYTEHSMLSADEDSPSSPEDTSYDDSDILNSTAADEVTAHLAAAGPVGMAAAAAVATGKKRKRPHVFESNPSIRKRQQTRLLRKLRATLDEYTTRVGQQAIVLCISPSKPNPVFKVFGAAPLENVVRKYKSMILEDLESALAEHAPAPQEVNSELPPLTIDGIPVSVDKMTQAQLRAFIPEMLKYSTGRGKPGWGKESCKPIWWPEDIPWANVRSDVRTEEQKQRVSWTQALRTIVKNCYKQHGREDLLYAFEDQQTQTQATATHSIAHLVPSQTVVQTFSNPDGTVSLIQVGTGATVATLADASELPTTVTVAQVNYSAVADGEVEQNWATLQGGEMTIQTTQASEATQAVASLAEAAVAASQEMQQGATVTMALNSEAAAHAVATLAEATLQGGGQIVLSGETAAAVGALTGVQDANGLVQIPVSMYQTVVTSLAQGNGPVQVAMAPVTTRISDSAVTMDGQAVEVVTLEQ

NCCOCCO
not listed: [14] | [15] | [16] | [17] | [18] | [19] | [20]
inactive: all other assays above

O=Cc1ccc(F)cc1
not listed: [5] | [7] | [8] | [10] | [11] | [12] | [19] | [20]
inactive: all other assays above

CC(C)(COC(=O)c1ccccc1)COC(=O)c1ccccc1
active: [2] 100 µM | [3] 45.8 µM
not listed: [4] | [5] | [7] | [8] | [14] | [20]
inactive: all other assays above

CC(C)(N)CO
not listed: [6] | [7] | [11] | [14] | [17] | [18] | [19]
inactive: all other assays above

C[Si](O[Si](C)(C)C)O[Si](C)(C)C
not listed: [4] | [5] | [6] | [8] | [11] | [14] | [16] | [20]
inactive: all other assays above

C=C(C)[C@@H]1CCC2=CC(=O)C[C@@H](C)[C@]2(C)C1
active: [2] 152 µM
not listed: [5] | [8] | [9] | [11] | [14] | [18] | [19] | [20]
inactive: all other assays above

CC(=O)Nc1ccccc1O
inactive: [1] | [2] | [3] | [19] | [6] | [14] | [16] | [18] | [12] | [13]

O=[N+]([O-])c1ccc(C=Cc2ccc([N+](=O)[O-])cc2S(=O)(=O)O)c(S(=O)(=O)O)c1
not listed: [5] | [8] | [10] | [14] | [15] | [17] | [19] | [20]
inactive: all other assays above

CCCCCCCCC
not listed: [5] | [8] | [9] | [10] | [16] | [18] | [19] | [20]
inactive: all other assays above

CC(=O)c1c(C)cc(C(C)(C)C)cc1C
inactive: [1] | [2] | [3] | [19] | [6] | [10] | [15] | [11] | [16] | [18] | [12]

CC(C)=CCO
not listed: [8] | [9] | [16] | [18] | [19] | [20]
inactive: all other assays above
